From PubChem BioAssay AID1159580 (chemical genetic matrix, 2015)
The campaign covered roughly 5,500 compounds. About 2,000 (36%) were called active. Another 18% or so got no clear call; they are omitted. Cut-off read from the data, not from the text of the source: active = normalized growth mostly below about 0.91 (no sharp cut-off); inconclusive = no clear call, values can overlap the other calls; inactive = mostly above about 0.92. The list shows a part of the results.

Experiment: chemical genetic growth profiling, strain panel (AID 1159580);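 note: tested at 20 µM; growth read once vehicle control cultures reached saturation at 30 °C; 1 = growth at the plate median or of vehicle wells; lower values mean less growth of the strain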
Conditions: growth OD

Measured: normalized growth

COc1cc(O)c2c(=O)cc(-c3ccc(OC)c(-c4c(O)cc(O)c5c(=O)cc(-c6ccc(O)cc6)oc45)c3)oc2c1
active: S. cerevisiae deletion strains, locus YBR021W, strain FUR4, hits give low values 1.18 [resistant] | S. cerevisiae deletion strains, locus YGL248W, strain PDE1, hits give low values 0.877
inactive: S. cerevisiae deletion strains, locus YAL021C, strain ccr4, hits give low values 0.991 | S. cerevisiae deletion strains, locus YAL026C, strain drs2, hits give low values 0.982 | S. cerevisiae deletion strains, locus YAL030W, strain snc1, hits give low values 1.01 | S. cerevisiae deletion strains, locus YBL061C, strain skt5, hits give low values 0.996 | S. cerevisiae deletion strains, locus YBR009C, strain hhf1, hits give low values 0.988 | S. cerevisiae deletion strains, locus YBR023C, strain chs3, hits give low values 0.993 | S. cerevisiae deletion strains, locus YBR171W, strain sec66, hits give low values 1.03 | S. cerevisiae deletion strains, locus YBR229C, strain ROT2, hits give low values 0.948 | S. cerevisiae deletion strains, locus YBR231C, strain swc5, hits give low values 0.972 | S. cerevisiae deletion strains, locus YBR279W, strain paf1, hits give low values 1 | S. cerevisiae deletion strains, locus YCL011C, strain gbp2, hits give low values 1.02 | S. cerevisiae deletion strains, locus YCL016C, strain dcc1, hits give low values 1 | S. cerevisiae deletion strains, locus YCL029C, strain bik1, hits give low values 0.992 | S. cerevisiae deletion strains, locus YCL061C, strain MRC1, hits give low values 1 | S. cerevisiae deletion strains, locus YCL069W, strain vba3, hits give low values 1.02 | S. cerevisiae deletion strains, locus YCR088W, strain abp1, hits give low values 1.03 | S. cerevisiae deletion strains, locus YDL005C, strain med2, hits give low values 1.03 | S. cerevisiae deletion strains, locus YDL035C, strain GPR1, hits give low values 0.951 | S. cerevisiae deletion strains, locus YDL040C, strain nat1, hits give low values 1.01 | S. cerevisiae deletion strains, locus YDL074C, strain BRE1, hits give low values 1.01 | S. cerevisiae deletion strains, locus YDL101C, strain DUN1, hits give low values 0.959 | S. cerevisiae deletion strains, locus YDL134C, strain PPH21, hits give low values 0.917 | S. cerevisiae deletion strains, locus YDL185W, strain tfp1, hits give low values 0.968 | S. cerevisiae deletion strains, locus YDL192W, strain arf1, hits give low values 1 | S. cerevisiae deletion strains, locus YDR001C, strain nth1, hits give low values 1.02 | S. cerevisiae deletion strains, locus YDR069C, strain doa4, hits give low values 0.914 | S. cerevisiae deletion strains, locus YDR101C, strain arx1, hits give low values 0.997 | S. cerevisiae deletion strains, locus YDR137W, strain rgp1, hits give low values 1.05 | S. cerevisiae deletion strains, locus YDR150W, strain NUM1, hits give low values 0.953 | S. cerevisiae deletion strains, locus YDR159W, strain sac3, hits give low values 1.02 | S. cerevisiae deletion strains, locus YDR162C, strain NBP2, hits give low values 0.915 | S. cerevisiae deletion strains, locus YDR195W, strain ref2 0.986 | S. cerevisiae deletion strains, locus YDR297W, strain sur2, hits give low values 0.996 | S. cerevisiae deletion strains, locus YDR318W, strain mcm21, hits give low values 0.987 | S. cerevisiae deletion strains, locus YDR334W, strain swr1, hits give low values 1 | S. cerevisiae deletion strains, locus YDR335W, strain msn5, hits give low values 1.03 | S. cerevisiae deletion strains, locus YDR388W, hits give low values 0.986 | S. cerevisiae deletion strains, locus YDR392W, strain spt3, hits give low values 0.91 | S. cerevisiae deletion strains, locus YDR502C, strain sam2, hits give low values 0.978 | S. cerevisiae deletion strains, locus YEL003W, strain gim4, hits give low values 1 | S. cerevisiae deletion strains, locus YEL037C, strain rad23, hits give low values 1.01 | S. cerevisiae deletion strains, locus YEL061C, strain CIN8 (second series), hits give low values 1.02 | S. cerevisiae deletion strains, locus YEL061C, strain CIN8, hits give low values 0.934 | S. cerevisiae deletion strains, locus YER015W, strain faa2, hits give low values 1 | S. cerevisiae deletion strains, locus YER016W, strain bim1, hits give low values 1.01 | S. cerevisiae deletion strains, locus YER110C, hits give low values 0.983 | S. cerevisiae deletion strains, locus YER111C, strain swi4, hits give low values 1.01 | S. cerevisiae deletion strains, locus YER155C, strain BEM2 (second series), hits give low values 0.962 | S. cerevisiae deletion strains, locus YER155C, strain BEM2, hits give low values 1.03 | S. cerevisiae deletion strains, locus YER167W, strain BCK2, hits give low values 0.957 | S. cerevisiae deletion strains, locus YFR010W, strain ubp6, hits give low values 0.965 | S. cerevisiae deletion strains, locus YGL078C, strain dbp3, hits give low values 0.987 | S. cerevisiae deletion strains, locus YGL167C, strain pmr1, hits give low values 1.01 | S. cerevisiae deletion strains, locus YGL173C, strain kem1, hits give low values 0.975 | S. cerevisiae deletion strains, locus YGL227W, strain vid30, hits give low values 1.03 | S. cerevisiae deletion strains, locus YGL240W, strain doc1, hits give low values 1.05 | S. cerevisiae deletion strains, locus YGL253W, strain hxk2, hits give low values 1.03 | S. cerevisiae deletion strains, locus YGR078C, strain PAC10, hits give low values 0.913 | S. cerevisiae deletion strains, locus YGR135W, strain pre9, hits give low values 0.971 | S. cerevisiae deletion strains, locus YGR229C, strain SMI1, hits give low values 0.92 | S. cerevisiae deletion strains, locus YGR252W, strain gcn5, hits give low values 1.09 | S. cerevisiae deletion strains, locus YHR013C, strain ard1, hits give low values 1 | S. cerevisiae deletion strains, locus YHR027C, strain rpn1, hits give low values 1.01 | S. cerevisiae deletion strains, locus YHR030C, strain SLT2, hits give low values 0.966 | S. cerevisiae deletion strains, locus YHR079C, strain IRE1 (second series), hits give low values 0.994 | S. cerevisiae deletion strains, locus YHR094C, strain hxt1, hits give low values 0.99 | S. cerevisiae deletion strains, locus YHR129C, strain ARP1, hits give low values 0.931 | S. cerevisiae deletion strains, locus YHR142W, strain chs7, hits give low values 1.05 | S. cerevisiae deletion strains, locus YHR200W, strain rpn10, hits give low values 0.988 | S. cerevisiae deletion strains, locus YIL066C, strain RNR3, hits give low values 0.88 | S. cerevisiae deletion strains, locus YIL073C, strain SPO22, hits give low values 0.947 | S. cerevisiae deletion strains, locus YIL125W, strain kgd1, hits give low values 0.99 | S. cerevisiae deletion strains, locus YIR030C, strain dcg1, hits give low values 1.02 | S. cerevisiae deletion strains, locus YJL092W, strain hpr5, hits give low values 1.02 | S. cerevisiae deletion strains, locus YJL095W, strain BCK1 (second series), hits give low values 1.01 | S. cerevisiae deletion strains, locus YJL095W, strain BCK1, hits give low values 0.939 | S. cerevisiae deletion strains, locus YJL115W, strain asf1, hits give low values 1.02 | S. cerevisiae deletion strains, locus YJL129C, strain trk1, hits give low values 1.06 | S. cerevisiae deletion strains, locus YJL134W, strain LCB3, hits give low values 0.984 | S. cerevisiae deletion strains, locus YJL154C, strain vps35, hits give low values 1.03 | S. cerevisiae deletion strains, locus YJL164C, strain tpk1, hits give low values 0.98 | S. cerevisiae deletion strains, locus YJL166W, strain qcr8, hits give low values 1.01 | S. cerevisiae deletion strains, locus YJL168C, strain set2, hits give low values 0.992 | S. cerevisiae deletion strains, locus YJL187C, strain SWE1 (second series), hits give low values 0.891 | S. cerevisiae deletion strains, locus YJL187C, strain SWE1, hits give low values 0.997 | S. cerevisiae deletion strains, locus YJR043C, strain POL32, hits give low values 0.935 | S. cerevisiae deletion strains, locus YJR075W, strain HOC1, hits give low values 0.973 | S. cerevisiae deletion strains, locus YKL009W, strain mrt4, hits give low values 1.02 | S. cerevisiae deletion strains, locus YKL068W, hits give low values 0.98 | S. cerevisiae deletion strains, locus YKL085W, strain MDH1 (second series), hits give low values 1 | S. cerevisiae deletion strains, locus YKL085W, strain MDH1, hits give low values 1 | S. cerevisiae deletion strains, locus YKL160W, strain elf1, hits give low values 0.991 | S. cerevisiae deletion strains, locus YKR001C, strain vps1, hits give low values 0.962 | S. cerevisiae deletion strains, locus YKR026C, strain gcn3, hits give low values 1.01 | S. cerevisiae deletion strains, locus YKR091W, strain srl3, hits give low values 1.01 | S. cerevisiae deletion strains, locus YLL001W, strain dnm1, hits give low values 1.02 | S. cerevisiae deletion strains, locus YLL026W, hits give low values 1.01 | S. cerevisiae deletion strains, locus YLL041C, strain sdh2, hits give low values 1.02 | S. cerevisiae deletion strains, locus YLR027C, strain aat2, hits give low values 1.01 | S. cerevisiae deletion strains, locus YLR039C, strain RIC1, hits give low values 0.95 | S. cerevisiae deletion strains, locus YLR058C, strain SHM2, hits give low values 0.913 | S. cerevisiae deletion strains, locus YLR102C, strain apc9, hits give low values 0.99 | S. cerevisiae deletion strains, locus YLR221C, strain rsa3, hits give low values 1 | S. cerevisiae deletion strains, locus YLR258W, strain gsy2, hits give low values 1.01 | S. cerevisiae deletion strains, locus YLR262C, strain YPT6 (second series), hits give low values 1.04 | S. cerevisiae deletion strains, locus YLR262C, strain YPT6, hits give low values 1.04 | S. cerevisiae deletion strains, locus YLR268W, strain sec22, hits give low values 0.963 | S. cerevisiae deletion strains, locus YLR320W, strain mms22, hits give low values 0.996 | S. cerevisiae deletion strains, locus YLR330W, strain CHS5, hits give low values 0.975 | S. cerevisiae deletion strains, locus YLR342W, strain FKS1 (second series), hits give low values 0.981 | S. cerevisiae deletion strains, locus YLR342W, strain FKS1, hits give low values 0.996 | S. cerevisiae deletion strains, locus YLR357W, strain rsc2, hits give low values 0.985 | S. cerevisiae deletion strains, locus YLR370C, strain arc18, hits give low values 1.01 | S. cerevisiae deletion strains, locus YLR371W, strain rom2, hits give low values 0.996 | S. cerevisiae deletion strains, locus YLR384C, strain iki3, hits give low values 1.04 | S. cerevisiae deletion strains, locus YLR418C, strain cdc73, hits give low values 0.975 | S. cerevisiae deletion strains, locus YML016C, strain PPZ1, hits give low values 0.957 | S. cerevisiae deletion strains, locus YML032C, strain rad52, hits give low values 0.998 | S. cerevisiae deletion strains, locus YML120C, strain ndi1, hits give low values 1.03 | S. cerevisiae deletion strains, locus YML124C, strain tub3, hits give low values 1 | S. cerevisiae deletion strains, locus YMR058W, strain fet3, hits give low values 0.969 | S. cerevisiae deletion strains, locus YMR078C, strain ctf18, hits give low values 0.997 | S. cerevisiae deletion strains, locus YMR125W, strain sto1, hits give low values 1.01 | S. cerevisiae deletion strains, locus YMR129W, hits give low values 1.02 | S. cerevisiae deletion strains, locus YMR205C, strain PFK2, hits give low values 1.01 | S. cerevisiae deletion strains, locus YMR223W, strain ubp8, hits give low values 0.971 | S. cerevisiae deletion strains, locus YMR231W, strain pep5, hits give low values 1.01 | S. cerevisiae deletion strains, locus YMR307W, strain GAS1, hits give low values 1.17 | S. cerevisiae deletion strains, locus YNL067W, strain RPL9B, hits give low values 0.951 | S. cerevisiae deletion strains, locus YNL071W, strain lat1, hits give low values 1.02 | S. cerevisiae deletion strains, locus YNL153C, strain GIM3, hits give low values 0.912 | S. cerevisiae deletion strains, locus YNL209W, strain ssb2, hits give low values 0.994 | S. cerevisiae deletion strains, locus YNL233W, strain BNI4, hits give low values 0.973 | S. cerevisiae deletion strains, locus YNL248C, strain rpa49, hits give low values 1.02 | S. cerevisiae deletion strains, locus YNL250W, strain rad50, hits give low values 0.97 | S. cerevisiae deletion strains, locus YNL271C, strain bni1, hits give low values 0.986 | S. cerevisiae deletion strains, locus YNL298W, strain CLA4, hits give low values 0.975 | S. cerevisiae deletion strains, locus YNL307C, strain MCK1, hits give low values 0.965 | S. cerevisiae deletion strains, locus YNL322C, strain KRE1 (second series), hits give low values 1.03 | S. cerevisiae deletion strains, locus YNR049C, strain mso1, hits give low values 1.02 | S. cerevisiae deletion strains, locus YNR052C, strain pop2, hits give low values 0.993 | S. cerevisiae deletion strains, locus YOL012C, strain htz1 0.606 | S. cerevisiae deletion strains, locus YOL147C, strain pex11, hits give low values 0.99 | S. cerevisiae deletion strains, locus YOR001W, strain rrp6, hits give low values 0.987 | S. cerevisiae deletion strains, locus YOR061W, strain CKA2, hits give low values 0.917 | S. cerevisiae deletion strains, locus YOR069W, strain VPS5, hits give low values 0.98 | S. cerevisiae deletion strains, locus YOR070C, strain gyp1, hits give low values 1.02 | S. cerevisiae deletion strains, locus YOR080W, strain dia2, hits give low values 1 | S. cerevisiae deletion strains, locus YOR083W, strain WHI5, hits give low values 0.996 | S. cerevisiae deletion strains, locus YOR106W, strain vam3, hits give low values 0.983 | S. cerevisiae deletion strains, locus YOR136W, strain idh2, hits give low values 0.993 | S. cerevisiae deletion strains, locus YOR144C, strain elg1, hits give low values 1.01 | S. cerevisiae deletion strains, locus YOR184W, strain ser1, hits give low values 0.958 | S. cerevisiae deletion strains, locus YOR265W, strain rbl2, hits give low values 0.999 | S. cerevisiae deletion strains, locus YOR270C, strain vph1, hits give low values 1.02 | S. cerevisiae deletion strains, locus YOR290C, strain snf2, hits give low values 0.982 | S. cerevisiae deletion strains, locus YOR316C, strain cot1, hits give low values 0.989 | S. cerevisiae deletion strains, locus YPL051W, strain arl3, hits give low values 0.968 | S. cerevisiae deletion strains, locus YPL078C, strain atp4, hits give low values 1.03 | S. cerevisiae deletion strains, locus YPL106C, strain sse1, hits give low values 1 | S. cerevisiae deletion strains, locus YPL240C, strain hsp82, hits give low values 1.01 | S. cerevisiae deletion strains, locus YPR119W, strain clb2, hits give low values 1.01 | S. cerevisiae deletion strains, locus YPR141C, strain kar3, hits give low values 0.98 | S. cerevisiae deletion strains, locus YPR163C, strain tif3, hits give low values 0.997 | S. cerevisiae deletion strains, locus YPR167C, strain met16, hits give low values 0.99 | S. cerevisiae deletion strains, strain wtn01, hits give low values 0.969 | S. cerevisiae strains, strain wild type, hits give low values 0.904
